Source: the supplement of paper PMC6555819

Tests used:
Assay in all cases: PBM binding z-score (relative to random genomic background probes); higher = stronger binding; sequences stand for … in GC…GCGATTGACAGCGTAGAATGAAGG
[1] = system: FXR:RXRa (NR concentration 270 nM, RXRa partner concentration 90 nM)
Summary of the method: (§1)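 For binding z-scores, the reference was random background probes on custom Agilent 4×180K protein-binding microarrays. These arrays were incubated 1 h with ligand-free nuclear receptor dimers in PBS pH 7.4, 2% milk, 0.02% Triton X-100, 1 mM DTT, 0.2 mg/mL BSA and 0.4 mg/ml salmon testes DNA. Fluorescence was scanned after antibody detection of each partner (one per run) and regression-normalized.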

[2] = system: LXRa:RXRa (NR concentration 270 nM, RXRa partner concentration 90 nM)
Summary of the method: as §1

[3] = system: LXRa homodimer (NR concentration 270 nM)
Summary of the method: as §1

[4] = system: LXRb:RXRa (NR concentration 270 nM, RXRa partner concentration 90 nM)
Summary of the method: as §1

[5] = system: LXRb homodimer (NR concentration 270 nM)
Summary of the method: as §1

[6] = system: PPARa:RXRa (NR concentration 270 nM, RXRa partner concentration 90 nM)
Summary of the method: as §1

[7] = system: PPARg:RXRa (NR concentration 180 nM, RXRa partner concentration 90 nM)
Summary of the method: as §1

[8] = system: PPARg:RXRa 270nM:90nM, anti-RXR (NR concentration 270 nM, RXRa partner concentration 90 nM)
Summary of the method: as §1

[9] = system: PPARg:RXRa 30nM:10nM, anti-RXR (NR concentration 30 nM, RXRa partner concentration 10 nM)
Summary of the method: as §1

[10] = system: PPARg:RXRa 90nM:30nM, anti-RXR (NR concentration 90 nM, RXRa partner concentration 30 nM)
Summary of the method: as §1

[11] = system: PPARg:RXRa DBDmut IVT, anti-RXR (DBD mutation: RXRa K156A/R161A, NR concentration 270 nM, RXRa partner concentration 90 nM)
Summary of the method: as §1

[12] = system: PPARg:RXRa IVT, anti-PPARg (NR concentration 270 nM, RXRa partner concentration 90 nM)
Summary of the method: as §1

[13] = system: PPARg DBDmut:RXRa IVT, anti-PPARg (DBD mutation: PPARg1 K132A/R137A, NR concentration 270 nM, RXRa partner concentration 90 nM)
Summary of the method: as §1

[14] = system: PPARg DBDmut IVT, anti-PPARg (DBD mutation: PPARg1 K132A/R137A, NR concentration 270 nM)
Summary of the method: as §1

[15] = system: PPARg homodimer (NR concentration 180 nM)
Summary of the method: as §1

[16] = system: PXR:RXRa (NR concentration 270 nM, RXRa partner concentration 90 nM)
Summary of the method: as §1

[17] = system: PXR homodimer (NR concentration 270 nM)
Summary of the method: as §1

[18] = system: RARa:RXR (NR concentration 270 nM, RXRa partner concentration 90 nM)
Summary of the method: as §1

[19] = system: RARa homodimer (NR concentration 270 nM)
Summary of the method: as §1

[20] = system: RARb:RXRa (NR concentration 270 nM, RXRa partner concentration 90 nM)
Summary of the method: as §1

Row | Sequence | PBM binding z-score [1] | PBM binding z-score [2] | PBM binding z-score [3] | PBM binding z-score [4] | PBM binding z-score [5] | PBM binding z-score [6] | PBM binding z-score [7] | PBM binding z-score [8] | PBM binding z-score [9] | PBM binding z-score [10] | PBM binding z-score [11] | PBM binding z-score [12] | PBM binding z-score [13] | PBM binding z-score [14] | PBM binding z-score [15] | PBM binding z-score [16] | PBM binding z-score [17] | PBM binding z-score [18] | PBM binding z-score [19] | PBM binding z-score [20]
1 | CCTACTGGGGCATTCAGAGGTCATTGATCATATG | 3.08 | 4.37 | 6.25 | 3.91 | 0.359 | 4.07 | 3.34 | 4.13 | 1.23 | 3.12 | 4.5 | 5.15 | 0.018 | 0.266 | 2.6 | 5.08 | 2.1 | 4.67 | 0.372 | 3.45
2 | TCTAGCAGGCCAGGGGGTCACTCAAGAGGTACGG | 3.31 | 3.16 | 0.394 | 5.14 | 4.6 | 4.64 | 2.95 | 4.66 | 3.29 | 4.43 | 1.72 | 3.02 | 2.08 | 1.84 | 2.2 | 4.43 | 0.579 | 5.03 | 0.104 | 3.16
3 | ATCGAAAGGTCGAGGTTAGTATAGAGAAAGGGAA | 3.77 | 3.57 | 0.422 | 2.93 | 0.526 | 4.48 | 3.03 | 3.6 | 1.65 | 2.68 | 0.147 | 1.68 | 0.823 | 1.11 | 3.22 | 2.65 | 0.569 | 3.81 | 1.39 | 4.09
4 | TGTCAAAGTTCAAAGGTAAAGTAAGTATCCACAC | 7.42 | 6.49 | 3.99 | 4.8 | 1.68 | 5.87 | 8.7 | 7.81 | 5.23 | 7.51 | 0.197 | 4.58 | 1.35 | 1.98 | 3.26 | 5.75 | 3.72 | 5.81 | 1.83 | 5.07
5 | CCGACTGGGGCAAAGGTTACCAAACTCAGTACGA | 1.54 | 1.78 | 0.0328 | 2.27 | -1.29 | 5.64 | 10.5 | 9.36 | 9.35 | 10.6 | 4.42 | 6.14 | -0.923 | -0.533 | 1.38 | 2.51 | -0.494 | 4.11 | 0.0196 | 2.52
6 | TCGAGGAGGTTACCAATGGGGCATTCAGCTTTCT | 0.893 | 2.72 | -0.21 | 2.47 | -0.369 | 2.29 | 0.171 | 1.2 | 1.46 | 1.09 | 1.15 | 1 | -0.386 | -0.775 | 0.8 | 1.05 | -0.411 | 1.43 | -0.136 | 1.67
7 | TCGAGTAGGTTACAAATGGGGCATTCAGCTTTCT | 0.181 | 1.08 | -0.216 | 1.01 | -0.699 | 1.25 | 0.565 | 1.21 | 1.43 | 1.04 | 3.56 | 3.01 | 0.207 | -0.201 | 0.131 | 0.0276 | -0.499 | 0.475 | 0.267 | 0.54
8 | TCTCGGAGGACACGCAAGGTCAGAGCTCGACATC | 1.49 | 2.26 | 1.31 | 1.58 | -0.475 | 2.1 | 0.475 | 1.39 | 2.16 | 1.64 | 1.62 | 1.03 | -0.531 | -0.649 | 0.657 | 2.67 | 0.389 | 2.61 | 0.379 | 3.4
9 | GGAACGAGGGCAATGTTGATAGCATCTGTCGACG | 0.66 | 0.337 | -0.33 | 0.395 | -0.557 | 1.66 | 1.4 | 1.49 | 0.128 | 0.931 | 3.67 | 2.77 | 0.286 | -0.167 | 0.467 | 0.63 | 0.108 | 0.572 | -0.191 | 2.13
10 | TCTTGTAGATCAAAGGTTATGAAAGCCGAAGCCT | 1.67 | 2.16 | 0.00882 | 2.21 | 0.156 | 4.58 | 7.9 | 7.7 | 7.23 | 8.56 | 2.32 | 3.32 | 0.577 | 0.452 | 1.12 | 1.88 | 0.0149 | 3.07 | -0.114 | 1.79
11 | CCTACTGGGCCATTCAGAGATCATTGATCATATG | -0.238 | -0.231 | -0.224 | -0.409 | -0.653 | 0.219 | 0.557 | 0.204 | -0.621 | -0.372 | 4.48 | 3.51 | 0.0285 | 0.282 | -0.3 | -0.546 | -0.622 | -0.523 | 0.13 | 0.0331
12 | CCTCGGAGGACAACAGGAGGTCAGAGTTGCCAGA | 1.11 | 2.05 | 2.59 | 1.57 | -0.486 | 2.02 | 0.634 | 0.674 | -0.404 | 0.264 | -0.0815 | 0.313 | -0.9 | -1.99 | 2.15 | 2.36 | 1.11 | 2.64 | 0.759 | 2.83
13 | AGAACGAGGGCACGCTGAGTTGATAGCTGAGTAG | 0.863 | 0.607 | -0.912 | 0.017 | -0.95 | 2.18 | 2.08 | 1.87 | 0.18 | 1.06 | 4.41 | 3.75 | 0.643 | 0.101 | 0.829 | 1.57 | 0.136 | 1 | -0.945 | 2.57
14 | TCTAGCAAGCCAGAGGGTCACTCAAGAGGTACGG | 0.763 | 0.684 | -0.557 | 1.04 | -1.21 | 2 | 0.737 | 1.3 | 1.51 | 1.28 | 0.615 | -0.0358 | -1.2 | -1.18 | 0.24 | 0.871 | -0.204 | 1.96 | -0.908 | 1.62
